In PubChem BioAssay AID1986 (Sanford-Burnham Center for Chemical Genomics, 2009):
Among all 290,000 compounds or so, about 890 (0.31%) were called active. Rule as the data show it: active = inhibition mostly above about 52% (no sharp cut-off); inactive = mostly below about 76%. For the sample, actives were picked, then their nearest neighbours and some compounds at random.

Assay: inhibitors of HIV fusion peptide binding, primary screen, biochemical, uHTS, fluorescence dequenching (AID 1986)
Details: cell-free peptide binding, 30 min, stronger effect = higher value
[1] = measured here: repeat confirmation average inhibition, at 18.6 µM

SMILES	inhibition (at 20 µM)	inhibition [1] [%]
CCOC(=O)c1sc(/N=C/c2c(O)n(-c3ccccc3)c(=O)[nH]c2=O)c(C#N)c1C	-1.7% (inactive)	–
O=C(O)C1C2c3ccccc3C(c3ccccc32)C1C(=O)Nc1ccccc1 (centres undefined)	4.1% (inactive)	–
COc1ccc(/C=C2/C(=O)N(Cc3ccco3)C(=O)N(C(C)C)C2=O)cc1	9% (inactive)	–
COc1ccc(N2C(=O)/C(=C/c3cccs3)C(=O)NC2=S)cc1	15.2% (inactive)	–
O=C1NC(=O)N(Cc2ccccc2)C(=O)/C1=C/C=C/c1ccco1	146% (inactive)	–
COc1ccc(CN2C(=O)NC(=O)/C(=C\c3ccco3)C2=O)cc1	91.3% (active)	–
Cc1cccc(N2C(=O)NC(=O)/C(=C\c3cc(C)n(-c4sc5c(c4C#N)CCCC5)c3C)C2=O)c1C	22% (inactive)	–
O=C1NC(=O)N(Cc2ccc(F)cc2)C(=O)/C1=C/c1cccs1	-3.9% (inactive)	–
CNC(C(=O)c1ccccc1)C(OC)c1cccc([N+](=O)[O-])c1 (centres undefined)	1.8% (inactive)	–
Cc1cc2c(C(C)C)c(O)c(O)c(C=O)c2c(O)c1-c1c(C)cc2c(C(C)C)c(O)c(O)c(C=O)c2c1O	65.7% (active)	–
Cc1ccccc1N1C(=O)NC(=O)/C(=C\c2ccc3c(c2)CCCN3Cc2ccccc2)C1=O	15.8% (inactive)	–
CCOc1ccc(N2C(=O)/C(=C/c3ccco3)C(=O)NC2=S)cc1	31.9% (inactive)	–
CCN(CC)c1ccc(/C=C2/C(=O)NC(=O)N(CC3CCCO3)C2=O)cc1 (centres undefined)	22.9% (inactive)	–
COc1ccc(/C=C2/C(=O)NC(=O)N(Cc3ccco3)C2=O)cc1	50.2% (active)	–
Cc1cc(=O)oc2cc3c(cc12)CCCN3	0.7% (inactive)	–
Cc1cccc(N2C(=O)NC(=O)/C(=C\C=C\c3ccco3)C2=O)c1	98.4% (active)	–
CC12CN3CCN(CC(C3)C1O)C2 (centres undefined)	-2.7% (inactive)	–
COc1ccc(CN2C(=O)NC(=O)/C(=C/c3ccc([N+](=O)[O-])o3)C2=O)cc1	85.6% (active)	–
CCN(CC)c1ccc(/C=C2\C(=O)NC(=O)N(CC3CCCO3)C2=O)cc1 (centres undefined)	48.8% (inactive)	–
C=CCN1C(=O)/C(=C/c2cccs2)C(=O)NC1=S	15.5% (inactive)	–
Cc1ccc(N2C(=O)NC(=O)/C(=C\c3cc(C)n(-c4sc5c(c4C#N)CCCC5)c3C)C2=O)cc1	52.2% (active)	–
COc1ccc(CN2C(=O)NC(=O)/C(=C/c3ccoc3)C2=O)cc1	146% (inactive)	–
CN(C)C(=O)Oc1ccc(-c2cn3cc(Cl)ccc3n2)cc1	-0.5% (inactive)	–
O=C1NC(=O)N(Cc2ccccc2)C(=O)/C1=C\C=C\c1ccco1	84.6% (inactive)	15.8
Cc1cc(/C=C2/C(=O)NC(=O)N(Cc3ccco3)C2=O)c(C)n1-c1ccccc1	92.7% (inactive)	2.6
COc1ccccc1/C=N/N=C(/N)N[N+](=O)[O-]	2.7% (inactive)	–

SMILES	inhibition (at 20 µM)	inhibition [1] [%]
CC1CCC(N2CCN(C(=O)COc3ccccc3)CC2)CC1 (centres undefined)	2.3% (inactive)	–
O=C1NC(=O)N(c2ccc(F)cc2)C(=O)/C1=C/c1ccc2c(c1)CCCN2Cc1ccccc1	56.3% (active)	–
Cc1ccc(/C=C2/Sc3ccc(C(=O)N4CCC5(CC4)OCCO5)cc3NC2=O)cc1	54.6% (inactive)	37.1
CNP(=O)(Oc1ccccc1)OC12CC3CC(CC(C3)C1)C2 (centres undefined)	1.8% (inactive)	–
Cc1cc(C)nc(N2Cc3ccccc3C2=N)n1	-3.6% (inactive)	–
CCN(CC)c1ccc(/C=C2\C(=O)NC(=O)N(Cc3ccco3)C2=O)cc1	84.3% (active)	–
O=C1NC(=O)N(Cc2ccco2)C(=O)/C1=C/C=C/c1ccco1	83.8% (active)	–
Cc1cccc(N2C(=O)NC(=O)/C(=C\c3ccc4c(c3)CCCN4Cc3ccccc3)C2=O)c1	48.8% (inactive)	–
Cn1cc(C=C(C#N)C#N)c2ccccc21	72.4% (active)	90.2
C=CCn1c(O)c(C(C)=NCCCn2ccnc2)c(=O)[nH]c1=O	0.6% (inactive)	–
COc1ccc(CN2CCN(Cc3ccccc3)CC2)c(OC)c1	-1.2% (inactive)	–
COc1cccc(CN2CC=C(c3ccc(F)cc3)CC2)c1	2.3% (inactive)	–
CN1C(=O)NC(=O)/C(=C/c2ccc([N+](=O)[O-])o2)C1=O	27.7% (inactive)	–
COCCOC(=O)C1=C(C)OC(N)=C(C(=O)OC)C12C(=O)Nc1ccccc12 (centres undefined)	-2% (inactive)	–
C=CCc1cc(C=C2C(=O)N(C)C(=O)N(C)C2=O)cc(OCC)c1OCc1ccccc1	11.3% (inactive)	–
Cc1cc2c(C(F)(F)F)cc(=O)oc2c2c1NCCC2	51.9% (active)	56.2
Cn1cc(C(=O)c2ccccc2)c2ccccc21	-2% (inactive)	–
O=c1cc(C(F)(F)F)c2cc3c4c(c2o1)CCCN4CCC3	-0.6% (inactive)	–
Cn1cc(C=C2C(=O)NC(=O)NC2=O)c2ccccc21	160% (inactive)	–
O=C(c1cccnc1)C1CCCN(Cc2nc(-c3cnccn3)no2)C1 (centres undefined)	-0.9% (inactive)	–
COc1cccc(C(=O)C2CCCN(C3CCOCC3)C2)c1 (centres undefined)	0.4% (inactive)	–
CCOc1ccc(N2C(=O)/C(=C\c3cccs3)C(=O)NC2=S)cc1	55.7% (active)	–
O=C1NC(=O)N(Cc2ccccc2)C(=O)/C1=C\c1ccco1	65.1% (inactive)	4.5
Cc1cc(/C=C2\C(=O)NC(=O)N(c3ccc(Cl)cc3)C2=O)c(C)n1-c1sc2c(c1C#N)CCCC2	64.4% (inactive)	9
C=C1N2CCC(CC2)C1(O)c1ccccc1C (centres undefined)	1.2% (inactive)	–
COc1ccc(OC(=O)N(C)C)c(CN(C)C)c1	0.5% (inactive)	–
